# Results filed as inconclusive are left out. Active and inactive are the calls of the source. Rule for the calls, unless noted: active = hit-call score of the fitted dose curve at least 0.9, where 1 is the maximum; inconclusive = response in the unintended direction; inactive = score below 0.9.
# Key:
# [1] = TOX21_p53_BLA_p2_viability: Viability Assessment in the Tox21 HCT-116 p53 Agonism Beta-lactamase Assay, Phase 2 (AID 2283591);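 note: actives lower the ATP signal meaning cytotoxicity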
# Outline: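 HCT116 p53-bla cells, 4000/well, dosed after 5 h plating (217-fold dilution of DMSO stocks) and incubated 16 h at 37C. Viability taken as cellular ATP by CellTiter-Glo luminescence after 30 min RT; signal loss marks cytotoxicity.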
# [2] = target: Cellular tumor antigen p53 (Homo sapiens) (UniProt P04637); experiment: TOX21_p53_BLA_p2_ratio: Tox21 HCT-116 p53 Agonism Beta-lactamase Assay, Ratio, Phase 2 (AID 2283592)
# Outline: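 First, HCT116 reporter cells settle for 5 h at 37C. Next, DMSO compound solutions are pinned in (217-fold dilution) and left 16 h. Finally, CCF4-AM substrate is loaded 2 h at room temperature and the 460/530 nm ratio read.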
# [3] = TOX21_p53_BLA_p3_viability: Viability Assessment in the Tox21 HCT-116 p53 Agonism Beta-lactamase Assay, Phase 3 (AID 2283593);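 note: cells exposed to compound for 16 h before reading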
# Outline: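 HCT116 cells, 4000/well, dosed 5 h after plating by pin transfer (217-fold dilution from DMSO stock) and incubated 16 h at 37C, 5% CO2. Viability read as ATP luminescence with CellTiter-Glo after 30 min at room temperature.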
# [4] = target: Cellular tumor antigen p53 (Homo sapiens) (UniProt P04637); experiment: TOX21_p53_BLA_p3_ratio: Tox21 HCT-116 p53 Agonism Beta-lactamase Assay, Ratio, Phase 3 (AID 2283596)
# Outline: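 Cells were seeded at 4000/well, rested 5 h at 37C, then dosed with DMSO compound solutions (217-fold dilution) for 16 h. CCF4-AM substrate was loaded for 2 h at room temperature, and the 460/530 nm emission ratio was fitted for gain of signal versus DMSO.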
# [5] = TOX21_p53_BLA_p4_viability: Viability Assessment in the Tox21 HCT-116 p53 Agonism Beta-lactamase Assay, Phase 4 (AID 2283597);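 note: hits lower the luminescence signal meaning cytotoxicity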
# Outline: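 4000 HCT116 cells per well; 5 h attachment; compounds from DMSO, 217-fold dilution; 16 h at 37C. Then CCF4-AM, 2 h RT, followed by CellTiter-Glo, 30 min RT, luminescence. Decrease = cytotoxicity.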
# [6] = target: Cellular tumor antigen p53 (Homo sapiens) (UniProt P04637); experiment: TOX21_p53_BLA_p5_ratio: Tox21 HCT-116 p53 Agonism Beta-lactamase Assay, Ratio, Phase 5 (AID 2283599)
# Outline: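 HCT-116 p53-bla cells (4000/well) plated 5 h, dosed with compound (217-fold DMSO dilution) for 16 h at 37 C; CCF4-AM substrate 2 h at room temperature. Activity is the 460/530 nm emission ratio (405 nm excitation), fitted in gain-of-signal direction versus DMSO.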
# [7] = TOX21_p53_BLA_p5_viability: Viability Assessment in the Tox21 HCT-116 p53 Agonism Beta-lactamase Assay, Phase 5 (AID 2283600)
# Outline: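 Decreased CellTiter-Glo luminescence denotes lost viability. Exposure: 16 h at 37C, 5% CO2, with compounds from DMSO stocks diluted 217-fold in wells of 4000 cells.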
# [8] = target: Cellular tumor antigen p53 (Homo sapiens) (UniProt P04637); experiment: TOX21_p53_BLA_p4_ratio: Tox21 HCT-116 p53 Agonism Beta-lactamase Assay, Ratio, Phase 4 (AID 2283601)
# Outline: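 HCT-116 p53 beta-lactamase reporter cells (4000/well) preincubated 5 h, then compound (217-fold dilution of DMSO stock) for 16 h at 37C. CCF4-AM substrate added 2 h at room temperature; 460/530 nm emission ratio fitted upward versus DMSO.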
# PGR (gene 5241) [9] = target: PGR (gene 5241) (UniProt P06401); experiment: TOX21_PR_BLA_Followup_Antagonist_ratio: Tox21 HEK293 Progesterone Receptor (PR) Antagonism Beta-lactamase Follow-Up Assay, Ratio (AID 2283934);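 note: PR-UAS-bla HEK293T cells stimulated with 1 nM R5020 agonist for 16 hr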
# Outline: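 Readout is the blue/green (ch2/ch1) substrate cleavage ratio after 2 hours at room temperature, following 16 hr co-treatment of PR-bla HEK293T cells with compound and 1nM promegestone. Multiplexed CellTiter-Glo viability flags cytotoxicity; DMSO baseline.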
# [10] = TOX21_PR_BLA_Followup_Antagonist_viability: Viability Assessment in the Tox21 HEK293 Progesterone Receptor (PR) Antagonism Beta-lactamase Follow-Up Assay (AID 2283936);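 note: cells exposed to compound with R5020 agonist for 16 h; hits lower the luminescence signal meaning cytotoxicity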
# Outline: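 PR-UAS-bla HEK293T cells in medium with 2% charcoal-stripped FBS were treated with compounds plus R5020 for 16 hr at 37C. After the beta-lactamase read, CellTiter-Glo was added to the same wells and luminescence read after 30 min at room temperature.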
# [11] = TOX21_PR_LUC_Followup_Antagonist_viability: Viability Assessment in the Tox21 HEK293 Progesterone Receptor (PR) Antagonism Luciferase Follow-Up Assay (AID 2283940)
# Outline: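 Viability counter-readout: cellular ATP measured by luciferase luminescence after 16 h compound exposure at 37C of HEK293-PR-A-luc cells, which had been cultured in charcoal-stripped serum and seeded 5 h beforehand.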
# [12] = TOX21_PR_LUC_Followup_Agonist_viability: Viability Assessment in the Tox21 HEK293 Progesterone Receptor (PR) Agonism Luciferase Follow-Up Assay (AID 2283941);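 note: loss of signal means cytotoxicity so actives lower viability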
# Outline: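 Cytotoxicity counter-readout in the PR-A luciferase reporter line HEK293, with 16 h compound exposure at 37C after cells were cultured in charcoal-stripped serum. Cellular ATP quantified by CellTiter-Glo luminescence.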
# PGR (gene 5241) [13] = target: PGR (gene 5241) (UniProt P06401); experiment: TOX21_PR_BLA_Followup_Agonist_ratio: Tox21 HEK293 Progesterone Receptor (PR) Agonism Beta-lactamase Follow-Up Assay, Ratio (AID 2283933)
# Outline: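 Beta-lactamase reporter readout: ratio of cleaved (ch2) to uncleaved (ch1) substrate after 2 h room-temperature loading, following 16 h compound exposure at 37C. Cells were PR-UAS-bla HEK293T in 2% charcoal-stripped FBS medium. Viability was multiplexed by CellTiter-Glo.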
# [14] = TOX21_PR_BLA_Followup_Agonist_viability: Viability Assessment in the Tox21 HEK293 Progesterone Receptor (PR) Agonism Beta-lactamase Follow-Up Assay (AID 2283935);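 note: signal loss means lower viability so actives are cytotoxic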
# Outline: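 Run multiplexed with the beta-lactamase FRET read, this endpoint measures ATP by CellTiter-Glo luminescence (30 min, room temperature). PR-UAS-bla HEK293T cells received compound 6 hr after plating and were then incubated 16 hr at 37C in 2% stripped serum.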
# PGR (gene 5241) [15] = target: PGR (gene 5241) (UniProt P06401); experiment: TOX21_PR_LUC_Followup_Agonist: Tox21 HEK293 Progesterone Receptor (PR) Agonism Luciferase Follow-Up Assay (AID 2283937; active = hit-call score of the fitted dose curve at least 0.9, where 1 is the maximum; inactive = score below 0.9)
# Outline: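 Agonism scored as luciferase induction over DMSO, read by ONE-Glo after 30 min at RT. Compounds were incubated 16 h at 37C on HEK293-PR-A-luc cells (3,000/well, pre-plated 5 h) previously grown 5 days in charcoal-stripped serum.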
# PGR (gene 5241) [16] = target: PGR (gene 5241) (UniProt P06401); experiment: TOX21_PR_LUC_Followup_Antagonist: Tox21 HEK293 Progesterone Receptor (PR) Antagonism Luciferase Follow-Up Assay (AID 2283938);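 note: curve fitted upward as signal gain over DMSO baseline despite antagonist label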
# Outline: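 HEK293-PR-A-luc cells, 3,000/well, preincubated 5 h at 37C before compound addition in DMSO; 16 h compound exposure at 37C. ONE-Glo luciferase luminescence read after 30 min at room temperature, fitted relative to DMSO baseline.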
# [17] = test system: Thyroperoxidase (TPO), gene 54314; experiment: CCTE_Simmons_AUR_rTPO: CCTE's Amplex UltraRed Assay for Thyroperoxidase (TPO) Inhibition, Simmons Lab (AID 2283662);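 note: potency for loss of signal meaning inhibition of peroxidase activity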
# Outline: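 Rat thyroid microsomes (5 ug protein) with 25 uM Amplex UltraRed and 300 uM H2O2 in 200 mM phosphate buffer, 30 min at 37C in dark; fluorescence 544/590 nm. Eight concentrations, 5 nM–87.5 uM final, 0.5% DMSO, triplicate biological replicates.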
# [18] = target: Luciferin 4-monooxygenase (Photinus pyralis) (UniProt P08659); experiment: CCTE_Simmons_QuantiLum_inhib_2: CCTE's Firefly Luciferase Inhibition Assay, Simmons Lab (AID 2283767)
# Outline: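 Eight test concentrations, 5 nM up to 87.5 uM final, preincubated 30min at 37C in the dark with purified luciferase (0.5% DMSO final). Detection reagent (150uM D-luciferin, 147uM dATP, 75uM CoA, pH 7.8) injected per well before kinetic luminescence read; three replicates.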
# [19] = CCTE_Harrill_HTTr_Viability_MCF7: CCTE's 6-hour Cell Viability Assessment for the High-Throughput Transcriptomics (HTTr) Platform, in MCF-7 cells cultured in DMEM + 10% fetal bovine serum, Harrill Lab (AID 2284010; active = hit-call score of the fitted dose curve at least 0.9, where 1 is the maximum; inactive = score below 0.9)
# Outline: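 Propidium iodide exclusion, imaged by high-content analysis, gauged viability after a six-hour exposure across eight concentrations. Cells were MCF-7 grown in DMEM with 10% fetal bovine serum; fits run in both directions against DMSO.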
# [20] = CCTE_Harrill_HTTr_Apoptosis_MCF7: CCTE's 6-hour Apoptosis Assessment for the High-Throughput Transcriptomics (HTTr) Platform, in MCF-7 cells cultured in DMEM + 10% fetal bovine serum, Harrill Lab (AID 2284011; active = hit-call score of the fitted dose curve at least 0.9, where 1 is the maximum; inactive = score below 0.9)
# Outline: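 MCF-7 cells in DMEM + 10% FBS exposed 6 h to chemicals over an eight-point dilution series. Caspase-3/7 activation imaged by high-content CellEvent Green staining; fitted bidirectionally versus DMSO.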
# [21] = CCTE_Harrill_HTTr_CellCount_MCF7: CCTE's Cell Proliferation Assessment for the High-Throughput Transcriptomics (HTTr) Platform, Harrill Lab (AID 2284012);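 note: cells exposed to compound for six hours; intended direction is loss of nuclei count meaning fewer cells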
# Outline: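 Cell count from high-content imaging of Hoechst-labeled nuclei serves as viability/growth readout. Chemicals were applied to MCF-7 cells in eight concentrations for six hours, with fitting in both directions relative to DMSO.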
# Sequence of Cellular tumor antigen p53 (Homo sapiens) (P04637 whole entry, looked up): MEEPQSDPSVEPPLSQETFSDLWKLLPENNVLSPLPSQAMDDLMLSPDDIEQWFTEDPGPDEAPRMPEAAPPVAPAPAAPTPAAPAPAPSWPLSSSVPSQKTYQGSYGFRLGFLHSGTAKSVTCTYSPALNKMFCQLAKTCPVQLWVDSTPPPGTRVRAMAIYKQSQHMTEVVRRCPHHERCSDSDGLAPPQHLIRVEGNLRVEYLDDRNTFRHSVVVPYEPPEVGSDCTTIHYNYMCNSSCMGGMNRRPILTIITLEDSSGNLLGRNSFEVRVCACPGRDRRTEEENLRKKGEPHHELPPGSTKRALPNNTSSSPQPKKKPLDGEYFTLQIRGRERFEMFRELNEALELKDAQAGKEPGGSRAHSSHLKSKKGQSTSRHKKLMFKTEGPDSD
# Sequence of PGR (gene 5241) (P06401 whole entry, looked up): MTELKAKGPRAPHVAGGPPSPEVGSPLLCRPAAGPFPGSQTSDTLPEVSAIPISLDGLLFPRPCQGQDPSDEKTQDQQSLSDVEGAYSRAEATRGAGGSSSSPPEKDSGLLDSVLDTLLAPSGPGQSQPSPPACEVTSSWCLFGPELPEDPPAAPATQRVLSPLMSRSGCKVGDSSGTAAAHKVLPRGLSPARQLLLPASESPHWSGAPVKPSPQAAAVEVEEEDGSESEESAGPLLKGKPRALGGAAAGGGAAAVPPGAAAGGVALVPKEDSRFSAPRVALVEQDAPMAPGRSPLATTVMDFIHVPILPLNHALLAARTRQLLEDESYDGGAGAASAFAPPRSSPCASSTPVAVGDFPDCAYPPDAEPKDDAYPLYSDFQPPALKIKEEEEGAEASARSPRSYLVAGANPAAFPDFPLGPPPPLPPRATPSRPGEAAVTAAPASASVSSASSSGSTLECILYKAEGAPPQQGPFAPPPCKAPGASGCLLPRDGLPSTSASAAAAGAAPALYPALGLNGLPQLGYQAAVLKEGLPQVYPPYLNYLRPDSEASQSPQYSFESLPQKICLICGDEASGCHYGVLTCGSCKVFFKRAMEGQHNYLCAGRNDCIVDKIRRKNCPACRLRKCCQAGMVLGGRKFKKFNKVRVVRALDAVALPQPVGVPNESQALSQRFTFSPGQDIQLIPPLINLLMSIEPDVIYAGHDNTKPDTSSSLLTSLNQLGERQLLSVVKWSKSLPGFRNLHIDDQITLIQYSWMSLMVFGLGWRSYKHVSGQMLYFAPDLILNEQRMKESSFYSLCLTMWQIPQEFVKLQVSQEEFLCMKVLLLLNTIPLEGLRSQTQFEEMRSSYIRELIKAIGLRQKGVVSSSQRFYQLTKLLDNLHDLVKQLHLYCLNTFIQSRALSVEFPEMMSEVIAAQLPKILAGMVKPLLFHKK
# Sequence of Luciferin 4-monooxygenase (Photinus pyralis) (P08659 whole entry, looked up): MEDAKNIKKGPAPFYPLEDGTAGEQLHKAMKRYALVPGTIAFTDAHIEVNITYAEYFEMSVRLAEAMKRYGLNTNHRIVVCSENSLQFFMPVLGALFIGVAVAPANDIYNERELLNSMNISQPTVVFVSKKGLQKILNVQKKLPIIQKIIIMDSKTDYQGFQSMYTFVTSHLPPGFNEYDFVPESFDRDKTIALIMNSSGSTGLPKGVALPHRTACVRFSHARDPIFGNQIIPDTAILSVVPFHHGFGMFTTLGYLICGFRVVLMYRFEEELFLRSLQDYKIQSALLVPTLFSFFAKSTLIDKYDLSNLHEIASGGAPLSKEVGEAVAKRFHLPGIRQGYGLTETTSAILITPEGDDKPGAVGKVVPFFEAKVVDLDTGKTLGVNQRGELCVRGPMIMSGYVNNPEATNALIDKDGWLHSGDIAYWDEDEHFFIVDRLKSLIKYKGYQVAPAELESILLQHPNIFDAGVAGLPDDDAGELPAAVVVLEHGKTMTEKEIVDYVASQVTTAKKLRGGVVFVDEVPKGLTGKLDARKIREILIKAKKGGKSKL
structure (smiles),measurement,setting,value
COc1cc(N)c(Cl)cc1C(=O)NC1CCN(CCCOc2ccc(F)cc2)CC1OC (centres undefined),outcome,[1],inactive
same,outcome,[2],inactive
same,outcome,[3],inactive
same,outcome,[4],inactive
same,outcome,[5],inactive
same,outcome,[6],inactive
same,outcome,[7],inactive
same,outcome,[8],inactive
C[C@]12C=CC(=O)C=C1[C@@H](F)C[C@@H]1[C@@H]2[C@@H](O)C[C@@]2(C)[C@H]1CC[C@]2(O)C(=O)CO,outcome,[1],inactive
same,outcome,[2],inactive
same,AC50,[3],37.3 µM (active)
same,AC50,[4],43.5 µM (active)
same,outcome,[5],inactive
same,outcome,[6],inactive
same,outcome,[7],inactive
same,outcome,[8],inactive
same,outcome,PGR (gene 5241) [9],inactive
same,outcome,[10],inactive
same,outcome,[11],inactive
same,outcome,[12],inactive
O=C(Nc1ccc(Cl)c(Cl)c1)C1CC1,outcome,[1],inactive
same,outcome,[2],inactive
same,outcome,[3],inactive
same,outcome,[4],inactive
same,outcome,[5],inactive
same,outcome,[6],inactive
same,outcome,[7],inactive
same,outcome,[8],inactive
same,outcome,PGR (gene 5241) [13],inactive
same,outcome,PGR (gene 5241) [9],inactive
same,outcome,[14],inactive
same,outcome,[10],inactive
same,outcome,PGR (gene 5241) [15],inactive
same,outcome,PGR (gene 5241) [16],inactive
same,outcome,[11],inactive
same,outcome,[12],inactive
CC(C)C[C@H](NC(=O)[C@H](CCc1ccccc1)NC(=O)CN1CCOCC1)C(=O)N[C@@H](Cc1ccccc1)C(=O)N[C@@H](CC(C)C)C(=O)[C@@]1(C)CO1,AC50,[1],0.757 µM (active)
same,AC50,[2],0.108 µM (active)
same,AC50,[3],1.09 µM (active)
same,AC50,[4],0.121 µM (active)
same,AC50,[5],0.759 µM (active)
same,AC50,[6],0.203 µM (active)
same,AC50,[7],1 µM (active)
same,AC50,[8],0.109 µM (active)
same,outcome,PGR (gene 5241) [13],inactive
same,AC50,PGR (gene 5241) [9],15.9 µM (active)
same,outcome,[14],inactive
same,outcome,[10],inactive
same,outcome,PGR (gene 5241) [15],inactive
same,AC50,PGR (gene 5241) [16],8.16 µM (active)
same,outcome,[11],inactive
O=C(Nc1ccc(S(=O)(=O)N2CCOCC2)cc1)c1cc(Cl)ccc1NS(=O)(=O)c1ccc(Cl)s1,outcome,[1],inactive
same,outcome,[2],inactive
same,outcome,[3],inactive
same,outcome,[4],inactive
same,AC50,[5],22 µM (active)
same,AC50,[6],21.7 µM (active)
same,outcome,[7],inactive
same,AC50,[8],36.5 µM (active)
O[C@@H](c1cc(C(F)(F)F)nc2c(C(F)(F)F)cccc12)[C@H]1CCCCN1,AC50,[1],32.7 µM (active)
same,AC50,[2],28.9 µM (active)
same,AC50,[3],34 µM (active)
same,AC50,[4],43.6 µM (active)
same,AC50,[5],24.6 µM (active)
same,AC50,[6],42.9 µM (active)
same,AC50,[7],22 µM (active)
same,AC50,[8],39.6 µM (active)
Cc1c(N(C)CS(=O)(=O)O)c(=O)n(-c2ccccc2)n1C,outcome,[1],inactive
same,outcome,[2],inactive
same,outcome,[3],inactive
same,outcome,[4],inactive
same,outcome,[5],inactive
same,outcome,[6],inactive
same,outcome,[7],inactive
same,outcome,[8],inactive
same,AC50,[17],8.64 µM (active)
same,outcome,[18],inactive
same,outcome,[19],inactive
same,outcome,[20],inactive
same,outcome,[21],inactive
COCCOC(=O)C1=C(C)NC(C)=C(C(=O)OC/C=C/c2ccccc2)C1c1cccc([N+](=O)[O-])c1 (centres undefined),outcome,[1],inactive
same,outcome,[2],inactive
same,outcome,[3],inactive
same,outcome,[4],inactive
same,outcome,[5],inactive
same,outcome,[6],inactive
same,outcome,[7],inactive
same,outcome,[8],inactive
same,AC50,PGR (gene 5241) [9],6.12 µM (active)
same,outcome,[14],inactive
same,outcome,[10],inactive
same,AC50,PGR (gene 5241) [16],7.18 µM (active)
same,outcome,[11],inactive
same,outcome,[12],inactive
